Measurements published in ChEMBL document CHEMBL4513216, “Probing the Open Global Health Chemical Diversity Library for Multistage-Active Starting Points for Next-Generation Antimalarials” (ACS Infect Dis, 2020).
Among all 65,000 compounds or so, about 2,100 (3.2%) showed an effect of 50% or more. The median lay at about -52%. The full list was thinned out, with strong results kept by preference.

These molecules were tested on Plasmodium falciparum (assay: Screen against P. falciparum Asexual Blood Stage (ABS), at 5uM). Details: tested at 5 uM.
Type: functional, Dd2

Structure (SMILES) | INHIBITION [%]
Cn1cnc2c1C(COCc1cccnc1)N(Cc1ccccc1)CC2 (centres undefined) | 23.7
N#Cc1cnc(NCCCN2C(=O)COc3ccccc32)c(Cl)c1 | -73.7
c1ccc(OCCNC2=NCCCN2)cc1 | 16.3
Cc1cccc(CN2CCCC3(Cc4ccccc4CNC3=O)C2)n1 (centres undefined) | -31.3
COc1ccc(S(=O)(=O)NC(=O)COc2ccc3c(c2)CCC3)cc1 | -119
O=C(Nc1ccnc(OC2CCOC2)c1)c1ccccc1Cl (centres undefined) | -34.1
CC(c1ccncn1)N(C)Cc1cc2cc3c(cc2[nH]c1=O)OCO3 (centres undefined) | -84.5
CN(Cc1cccnc1)c1nc(-c2ccccn2)nc2c1CCNCC2 | 55.3
c1ncn(CC2CCCN(Cc3nnc(C4CC4)o3)C2)n1 (centres undefined) | -49
Cc1n[nH]cc1CNC(=O)Nc1cccc(OCC(F)(F)F)c1 | -31.6
CCc1nc2c(s1)C(N(C)C(=O)c1csnn1)CCC2 (centres undefined) | -32.3
Clc1ccc(C2(NCc3noc(C4CC4)n3)CCOCC2)cc1 | 3.57
NC(=O)CCNCc1c(Cl)cccc1N1CCCC1 | 66.4
OC1(CN2CCCCC2)CCN(c2cccc(C(F)(F)F)n2)C1 (centres undefined) | 60.4
COc1ccccc1NC(=O)N(CCO)Cc1ccsc1 | -19.5
Cc1cc(C)n(CC2CCCN2C(=O)c2ccc3c(c2)COC3)n1 (centres undefined) | -101
CC(=O)N(Cc1ncc(C(C)C)o1)C1CCN(Cc2ccno2)C1 (centres undefined) | 45.7
Cc1ccc2c(n1)N(CCN(C)C)CCN(Cc1c(C)noc1C)C2 | 63.1
CCSc1cncc(NCc2ccc(N3CCNC(=O)C3)cc2)n1 | 38.9
CC(C)C1CN(C(=O)c2cn3cc(Cl)cnc3n2)CCCN1CC1CC1 (centres undefined) | -26.8
CS(=O)(=O)NC[C@]12COC[C@H]1CN(CC1CCC1)C2 | -40
O=C(CCN1CCCC1C1CCCCC1)N1CCc2sccc2C1 (centres undefined) | 59.9

Structure (SMILES) | INHIBITION [%]
Cc1ncc2c(n1)CN(Cc1nnc(Cc3ccccc3)o1)CC2 | -25
c1ccc(-c2nc(CN3CCCC3Cn3cncn3)co2)cc1 (centres undefined) | -69.1
CN1CCN(C2COC3(CCN(Cc4ccsc4)CC3)C2)CC1 (centres undefined) | -10.7
COCc1ccccc1CNC(=O)CN1CCCC1c1noc(C)n1 (centres undefined) | 51.2
CCc1cc(N2C[C@H](C3CC3)[C@@H](N)C2)nc(N2CCOCC2)n1 | -73.7
Cc1nc(C)n(CC2CCCN(CC(=O)Nc3cccnc3)C2)n1 (centres undefined) | -133
c1ccc(CN2CCn3c(Cn4cncn4)cnc3C2)nc1 | -53.9
COCCN(C)C[C@@H]1CCC[C@@H]2CN(c3ncccn3)C[C@@H]21 | 33.9
O=C(COCCOc1ccccc1)NC1CCN(c2ncccn2)CC1 | -7.73
COc1ccc(C(=O)NCC2CCCN(C3CCOCC3)C2)c(O)c1 (centres undefined) | -31.9
Cc1nccc(N[C@H]2CN(CCS(C)(=O)=O)C[C@@H]2C2CC2)n1 | -88.4
O=C(Nc1cccc(Cl)c1)c1nn(C2CCS(=O)(=O)C2)c2c1CCCC2 (centres undefined) | 25.4
CCCn1ncc(-c2ccnc(NC3CCSC3)n2)c1C (centres undefined) | -10.1
Cc1ccccc1N1CC2(CCN(c3nncs3)C2)CC1=O (centres undefined) | -152
c1ccc2c(c1)CCN(c1ncnc3sc4c(c13)CCNC4)C2 | -28.5
c1ccc(Oc2cc(CNCC3CNc4ccnn4C3)ccn2)cc1 (centres undefined) | 53.3
Cc1noc([C@@H]2C[C@H]3OCC[C@H]3N(Cc3cc(C)c(C)o3)C2)n1 | -151
O=C(c1ccc2c(c1)CCCC2)N1CCN(c2cnccn2)CC1 | 45
COCCN1C[C@@H]2[C@@H](OC)CCN(Cc3ccc(C)o3)[C@@H]2C1 | 3.04
Cc1nc(NC(=O)NCc2cccnc2NCCN(C)C)sc1C | -8.39
Cc1cnn(CCNCCCOc2ccc(C#N)cc2)c1 | 65.9
N#Cc1cn(C2CC2)c(=O)n(CC(O)c2ccccc2C(F)(F)F)c1=O (centres undefined) | 51

Structure (SMILES) | INHIBITION [%]
CC1CCN(CCCNS(=O)(=O)c2cccc(F)c2)CC1 | 54.9
CCOC(=O)CCN(Cc1cccnc1)C(=O)c1cc(Cl)c[nH]1 | -43.4
Oc1ccc(Cl)cc1CNCc1ccccc1C(F)(F)F | 64.5
CCCn1c(NCCc2ccccc2)nc2c(C)nn(C)c2c1=O | -42.9
O=C(CCSC1CCc2ccccc2NC1=O)NCCCO (centres undefined) | -7.35
CN(C)CC(=O)N1CCC2(CC1)CN(c1ncccn1)CCO2 | 5.56
Cc1[nH]c2ccccc2c1-c1ccnc(N[C@@H](CO)C(C)C)n1 | -9.36
CCc1nnc2n1CC(CNCC1CCCC1)CC2 (centres undefined) | -108
Cc1ccc(C(=O)N2C[C@@H]3[C@@H](C2)OCC(=O)N3Cc2cccnc2)o1 | -84.3
CN1CCOC(CNCCOc2ccc(C#N)cc2)C1 (centres undefined) | -41.7
CC(NCc1ccc(F)cc1)c1ccc(S(C)(=O)=O)cc1 (centres undefined) | -28.9
CC(=O)N1[C@H](CN(C)C)C[C@@H]2CN(C(=O)c3cnc(C)cn3)CC[C@@H]21 | 29
CN(Cc1ccco1)C1CCC12CCN(C(=O)c1ccncc1)CC2 (centres undefined) | 38.3
COc1cccc(CNc2ccc(F)c(Cl)c2)c1O | -117
COc1c(CNC2(c3ccc(Cl)cc3)CCC2)c(C)nn1C | 60.5
CCc1noc(C)c1C(=O)N1CCCCC1Cn1cc(C)cn1 (centres undefined) | -104
CN(C)C[C@@H]1CCC[C@@H]2CN(c3ncccn3)C[C@@H]21 | 44.8
CN(C)c1nc(N)nc(CN2CCCC2c2cccs2)n1 (centres undefined) | 52
COC(=O)c1ccc(S(=O)(=O)NC2CNC(=O)C2)cc1 (centres undefined) | -28.8
CC1CCCN(CCNC(=O)c2ccn(-c3ccccc3)n2)C1 (centres undefined) | 50.8
COc1cc(CNCc2c(C(C)C)nn(C)c2N(C)C)ccn1 | -67.4
CCc1cc(C(=O)N2CCCC(Cc3ccc(NC)nn3)C2)on1 (centres undefined) | -89.6

Structure (SMILES) | INHIBITION [%]
CC(C)(C)n1nc(C2CC2)cc1C(=O)NC1CCN(CC(N)=O)CC1 | -56.9
Cc1cc(C(=O)N2CCCC(n3cncn3)C2)on1 (centres undefined) | -247
COc1ccc(-c2cc(C3CCNCC3)nc(C)n2)cc1 | -57.7
c1cc(CNCC2OCCc3cn(CC4CC4)nc32)cs1 (centres undefined) | 47
CN(C)CC(C)(C)CN1CCC(c2ccnc(-c3cccc(O)c3)c2)C1 (centres undefined) | 69.5
Cc1nc(Cc2ccccc2)nc2sc(C(=O)O)c(C)c12 | -62.8
Cc1cc(CN(C)CC2CCCN(CCc3ccc(Cl)cc3)C2)[nH]n1 (centres undefined) | -65.3
COc1ccc(S(=O)(=O)N2C[C@@H]3CN(C)CCO[C@@H]3C2)cc1 | 60.2
COc1cccc(CNCc2c(C(C)C)nn(C)c2N(C)C)c1OC | 33.3
CN(C)[C@@H]1CCN(C(=O)c2cccn2C)[C@H]1Cc1cnn(C)c1 | -109
Cc1nc(N)ncc1C(=O)N1CCCC(CCc2ccc(F)cc2)C1 (centres undefined) | 38
CC(O)CNc1c(NCc2ccco2)c(=O)c1=O (centres undefined) | -192
Cc1cc(N(Cc2ccccc2F)C2CC2)n2nc(C(F)(F)F)nc2n1 | 4
N#CCCNC(=O)CN1CC(n2cccn2)C1 | -21.3
CN(C)C(=O)C1CN(Cc2ccsc2)Cc2ccnn2C1 (centres undefined) | -99.4
CN1CCCC1CNC(=O)CCOc1ccc(Br)cc1 (centres undefined) | 62.6
O=C(CN1CCOCC1)N(c1ccccc1)c1ccccc1 | -110
O=C(NCc1cn2c(n1)CN(CC1CCOCC1)CC2)C1CCC1 | -14.2
O=C(CCCOc1ccccc1F)NCCCC(=O)Nc1cn[nH]c1 | -97.2
CC1(C)CN=C(N2CCN(CCCN3CCOCC3)CC2)S1 | -67.2
CN(C(=O)Nc1ccncc1)C1CCN(c2ccc(Cl)cc2)CC1 | -10.2
N[C@@H]1c2ccccc2C2(CCN(c3ccc(C(F)(F)F)cn3)CC2)[C@H]1O | -38.4

Structure (SMILES) | INHIBITION [%]
COc1cc(CNCc2ccnc(N3CCCCC3)c2)cc(OC)c1 | 61.4
Cc1nc(CCCNC(=O)Nc2ccc(F)cc2F)n[nH]1 | -12.9
NC(=O)CC1CCN(C(=O)c2cccn2Cc2cccs2)CC1 | -68.7
N[C@@H]1c2ccccc2C2(CCN(c3cc(C(F)(F)F)ccn3)CC2)[C@H]1O | -15.6
Cc1cccc(CC(=O)N2CCCC(c3n[nH]c4nccnc34)C2)c1 (centres undefined) | -9.5
CC(C)NC(=O)CCN1CCCC1c1cccc2c1OCCO2 (centres undefined) | 53.4
Cc1ccc2nc(C3CCCN3Cc3nnc(C)s3)[nH]c2c1 (centres undefined) | -102
CCc1nc(CN2CCCC(NCc3cccc(C(N)=O)c3)C2)no1 (centres undefined) | -86.3
Cc1cc(CC(C)Nc2ncc(C)c(N(C)C)n2)[nH]n1 (centres undefined) | -13.9
CC(C)(C)n1ncc2c(=O)[nH]c(N3CCC4(CCCCC4)C3)nc21 | 52.6
CCS(=O)(=O)N1Cc2ncn(C)c2C(COCC2CCOCC2)C1 (centres undefined) | -46.6
CN(C)C(=O)NC[C@@H]1OC[C@H]2CN(Cc3cccc(F)c3)CC[C@H]21 | -66.7
CCC1c2ccsc2CCN1C(=O)NCc1cccnc1OC (centres undefined) | 46.8
COc1ccc(NC(=O)Cn2nc(C)c(C)cc2=O)cc1 | 25.5
CCC1(CNCc2ncc[nH]2)CCCC1 | 67
CCN1C[C@@H]2[C@@H](OC)CCN(S(=O)(=O)c3ccccc3)[C@@H]2C1 | 33.8
CC1CN(Cc2cccc(C#N)c2)CCN1c1ccc2nncn2n1 (centres undefined) | 50.9
COc1ccc(CNCCn2c(C)nc3ccccc32)cc1O | -82.4
O=C(NCc1ccccn1)[C@@]12CCO[C@@H]1CCN(Cc1ccccn1)C2 | -75.4
COc1cccc(C=CCCN2CCCN(C(C)=O)CC2)c1 | -13
CN1CCc2nc(C3CCCCN3Cc3ccccc3Cl)ncc2C1 (centres undefined) | -32.4
